SW480 rerep: A quantitative high throughput screen for small molecules that induce DNA re-replication in SW480 colon adenocarcinoma cells. Potency, µM (series often up to 46.1 µM), hits mostly activators. 340,000 compounds, 1.8% hits. SW480 DNA re-replication, Hoechst DNA content imaging, 48 h. AID 624297, 2012; further: nearly all actives have a fitted effect of over 55% in size
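DNA re-replication was detected as more nuclei of elevated Hoechst intensity after 48 hr exposure to compound (23 nL pinned per well of 250 cells).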
IL-1B inflam inh: qHTS for Inhibitors of Inflammasome Signaling: IL-1-beta AlphaLISA Primary Screen; THP-1 LPS/ATP IL-1B secretion, AlphaLISA, 16 h; active compounds read low; activity change, % at 57.5 µM; 360,000 compounds, 4.7% hits; AID 743279, 2014; in the data active means activity change below about -50%; inconclusive means mostly about -30% to -49%
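Secreted IL-1B measured by AlphaLISA bead assay after 16 h compound exposure of THP-1 cells; compounds (final up to 57.5 uM) added 1 h before LPS (250 ng/mL) and ATP (1.25 mM) stimulation; lower signal means less secretion.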
BCR signal inh: qHTS Assay to Find Inhibitors of Chronic Active B-Cell Receptor Signaling. ABC-DLBCL IkBa-CBG/CBR reporter, luminescence ratio, 4 h. 340,000 compounds, 0.05% hits. AID 493014, 2011. Potency, µM (top dose mostly 46.1 µM), hits mostly inhibitors; active means well fitted inhibition curve with a large enough effect in the signal ratio, with a control signal flat, not every such curve was filed as active; inconclusive means small, poorly fitted or top-dose-only effect, or effect the other way, or a change in a side signal; the % refers to the signal ratio
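TMD8 human ABC-DLBCL cells with doxycycline-inducible IκBα–green luciferase fusion and unfused red luciferase, in 0.5% FBS medium; compounds up to 46 uM, 4 h at 37C. Green/red luminescence ratio, filter-overlap corrected, fitted to concentration-response curves.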
DT40 TDP1 CPT: qHTS for Inhibitors of human tyrosyl-DNA phosphodiesterase 1 (TDP1): qHTS in cells in presence of CPT. Potency, µM (highest dose often 46.2 µM), actives largely listed as inhibitors. 420,000 compounds, 12% hits. chicken DT40 Tdp1-/-;hTDP1 cells + 20 nM CPT, ATP luminescence, 48 h; further: nearly all actives have a fitted effect of over 55% in size
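Cell growth measured by CellTiter-Glo luminescence after a minimum 48 h, 37 C compound exposure with 20 nM CPT in Tdp1-knockout DT40 cells stably expressing hTDP1, seeded 400/well; qHTS titration format.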
MCF10A rereplic: A quantitative high throughput screen for small molecules that induce DNA re-replication in MCF 10a normal breast cells. 350,000 compounds, 2.9% hits. AID 624296, 2012. Potency, µM (top dose mostly 46.1 µM), hits mostly activators. MCF 10A DNA re-replication, Hoechst nuclear intensity, 48 h; further: nearly all actives have a fitted effect of over 50% in size
DT40 TDP1 no CPT: qHTS for Inhibitors of human tyrosyl-DNA phosphodiesterase 1 (TDP1): qHTS in cells in absence of CPT; DT40 Tdp1-/- hTDP1 cells, no CPT, ATP luminescence, 48 h; Potency, µM (titrated, usually from 46.2 µM), hits mostly inhibitors; 420,000 compounds, 15% hits; further: nearly all actives have a fitted effect of over 55% in size
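Growth kinetics read by CellTiter-Glo luminescence after ≥48 hr at 37 °C. Cells: DT40 Tdp1-/- stably carrying human TDP1, 400 per well, compound exposure in the absence of CPT (DMSO vehicle).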
Numbers stand for hits; . = inactive; ? = inconclusive; / = not tested or not shown; [ ] = remark or other dose. Compounds with a hit are over-represented: about 19% of the library has one in this group of screens. Unless noted, the call rests on the fitted dose curve; in most records, active means well fitted curve in the direction sought with a large enough effect; inconclusive means small, poorly fitted or top-dose-only effect, or another doubt; inactive means no such curve, though single readings can be large; an effect the other way counts as inactive or inconclusive.

SMILES	SW480 rerep	IL-1B inflam inh	BCR signal inh	DT40 TDP1 CPT	MCF10A rereplic	DT40 TDP1 no CPT
CCN1C(=O)[C@H]2[C@@H](c3ccc(-c4cccc(Cl)c4)cc3)N3CCCC[C@@]3(C(=O)OC)[C@H]2C1=O	.	.	.	?	.	?
N#Cc1ccc(CN2CCC3(CC2)CCN(C(=O)c2ccco2)CC3)cc1	/	/	/	.	/	?
COc1cccc(/C=C/c2nc(C#N)c(NCCc3ccc(OC)c(OC)c3)o2)c1	/	/	/	?	/	.
Cc1ccccc1Cn1cnc2nc3c(cc2c1=O)CC(C)CC3 (stereo not given)	/	/	/	16.4µM	/	2.59µM
COc1ccc(-c2nc(SCCOc3ccccc3Cl)n3[nH]c(=O)cc3n2)cc1	/	/	/	20.6µM	/	?
O=S(=O)(Nc1ccccc1)c1cccc2nsnc12	.	.	.	.	.	.
O=C(CSc1nc2c([nH]c3ccccc32)c(=O)n1-c1ccccc1)N1CCCC1	/	/	/	.	/	.
COc1ccc(NC(=O)CSc2ccc3nnc(-c4ccccn4)n3n2)cc1	.	.	.	.	.	.
C=CCn1c(O)c(N=NC(=O)OC(C)(C)C)c2ccccc21	.	.	.	.	.	.
COc1ccc(CCNc2nc3c(-c4cccc(C(F)(F)F)c4)nnn3c3ccccc23)cc1OC	/	/	/	?	/	16µM
Cc1ccc(C)c(CNC(=O)c2ccc3c(c2)nc2n3CCC(C)C2)c1 (stereo not given)	/	/	/	?	/	20.6µM
O=C(NC1CCCCC1)C1CCCN(S(=O)(=O)c2ccc(F)cc2)C1 (stereo not given)	.	.	.	.	.	?
O=CNc1cc(-c2ccccc2)cn2c(-c3ccc(F)c(Cl)c3)cnc12	/	.	/	23µM	/	23µM
COCCSc1nnc(NC(=O)CS(=O)(=O)c2ccc(C)cc2)s1	.	.	.	.	.	.
O=C(NC1CCCCC1)C(c1ccncc1)N(C(=O)c1csnn1)c1cccc(F)c1 (stereo not given)	.	.	.	.	.	.
CCC(=O)N1CCc2cc(Br)cc(S(=O)(=O)N3CCCC(C(=O)Nc4cccc(Cl)c4C)C3)c21 (stereo not given)	/	/	/	15µM	/	12µM
CCOC(=O)COc1ccc(F)cc1C(=O)c1ccn2nc(-c3ccc(Cl)cc3)cc2n1	/	/	/	.	/	.
Cn1ccsc1=NC(=O)c1cc(S(=O)(=O)N2CCOCC2)ccc1F	.	.	.	.	.	.
CCc1ccc(NC(=O)N(Cc2ccco2)C(C)c2cccs2)cc1 (stereo not given)	.	?	.	?	?	?
CCc1ccc(CNC(=O)c2cnc3sc(N(CC)CC)nn3c2=O)cc1	/	/	/	13µM	/	?
CCc1ccc(-n2nc(C)c3c(C)cc(=O)n(CC(=O)Nc4ccc(C(C)=O)cc4)c32)cc1	/	/	/	?	/	9.2µM
O=C(CCC1CCCCC1)Nc1nncs1	.	.	.	.	.	.
CN(CC(=O)Nc1ccc(Cl)c(C(F)(F)F)c1)C(=O)c1ccccc1SCC(=O)N1CCCC1	.	.	/	18.4µM	?	?
CCCCCCN1CCN(C2CN(Cc3cn(Cc4ccc(Cl)cc4)nn3)S(=O)(=O)C2)CC1 (stereo not given)	/	.	/	23.1µM	/	16.4µM
O=C(c1cc(-c2ccncc2)nc2ccccc12)N1CCN(c2ccccn2)CC1	18.4µM	.	.	8.91µM	10.3µM	11.2µM
Cc1ccc([C@@H]2C[C@H]3[C@@H](CN2S(=O)(=O)c2ccc(C)cc2)C(=O)C[C@@H](c2ccc(C)cc2)N3S(=O)(=O)c2ccc(Cl)cc2)cc1	/	.	/	.	/	.
O=S1(=O)CCC(NC(=S)NC2CCS(=O)(=O)C2)C1 (stereo not given)	.	.	.	.	.	.
COc1ccc2ccccc2c1CN1CCCC(n2cc(C(=O)N3CCCC3)nn2)C1 (stereo not given)	/	/	/	.	/	.
